Reference: publication PMC5540273 (PLoS ONE, 2017)

How the values were obtained:
Conditions in all cases: concentration: 1 μM, replicates: in singlicate; n = 1
ERBB2 = system: ERBB2
ERBB3 = system: ERBB3
ERBB4 = system: ERBB4
ERK1 = system: T1, ERK1
T1 construct: gene MAPK3

ERK2 = system: T2, ERK2
T2 construct: gene MAPK1

ERK3 = system: T3, ERK3
T3 construct: gene MAPK6

ERK4 = system: T4, ERK4
T4 construct: gene MAPK4

ERK5 = system: T5, ERK5
T5 construct: gene MAPK7

ERK8 = system: T6, ERK8
T6 construct: gene MAPK15

ERN1 = system: ERN1
FAK = system: T7, FAK
T7 construct: gene PTK2

FER = system: FER
FES = system: FES
FGFR1 = system: FGFR1
FGFR2 = system: FGFR2
FGFR3 = system: FGFR3
FGFR4 = system: FGFR4
FGR = system: FGR
FLT1 = system: FLT1
FLT3-autoinhibited = system: FLT3-autoinhibited
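Further: KINOMEscan kinase panel screen.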

| SMILES | %Inh (ERBB2) | %Inh (ERBB3) | %Inh (ERBB4) | %Inh (ERK1) | %Inh (ERK2) | %Inh (ERK3) | %Inh (ERK4) | %Inh (ERK5) | %Inh (ERK8) | %Inh (ERN1) | %Inh (FAK) | %Inh (FER) | %Inh (FES) | %Inh (FGFR1) | %Inh (FGFR2) | %Inh (FGFR3) | %Inh (FGFR4) | %Inh (FGR) | %Inh (FLT1) | %Inh (FLT3-autoinhibited) |
| --- | --- | --- | --- | --- | --- | --- | --- | --- | --- | --- | --- | --- | --- | --- | --- | --- | --- | --- | --- | --- |
| CC(=O)Nc1nc2cnc(Nc3cc(NC(=O)c4cccc(CCC#N)c4)ccc3C)nc2s1 | 6% | 7% | 14% | 0% | 21% | 4% | 3% | 3% | 0% | 0% | 7% | 0% | 17% | 9% | 22% | 17% | 0% | 21% | 30% | 5% |
| CCn1c(-c2cccnc2O)nc2cnccc21 [SB-736715] | 9% | 0% | 25% | 0% | 0% | 0% | 0% | 0% | 0% | 0% | 0% | 0% | 0% | 0% | 0% | 0% | 0% | 0% | 0% | 0% |
| COc1cc2nccc(Nc3ccc(NC(=O)c4ccc(C)cc4)c(O)c3)c2cc1OC.Cl [GW440132] | 14% | 0% | 9% | 0% | 2% | 13% | 3% | 0% | 1% | 29% | 0% | 45% | 5% | 22% | 22% | 2% | 6% | 37% | 30% | 0% |
| Cc1ccc(C(=O)Nc2ccc(Nc3ccnc4cc(-c5ccccn5)ccc34)cc2O)cc1.Cl [GW440146] | 38% | 0% | 31% | 5% | 0% | 0% | 10% | 0% | 0% | 0% | 0% | 30% | 0% | 1% | 0% | 0% | 0% | 59% | 28% | 0% |
| NC(=O)c1nnc2ccccc2c1N | 22% | 45% | 4% | 0% | 18% | 0% | 2% | 5% | 0% | 22% | 12% | 0% | 4% | 41% | 7% | 90% | 0% | 21% | 7% | 16% |
| Cc1ccc(NC(=O)Nc2cccc(Cl)c2)cc1-c1ccc(C(=O)Nc2ccncc2)cc1 [GSK1398468] | 24% | 0% | 7% | 0% | 0% | 7% | 3% | 0% | 0% | 0% | 0% | 6% | 9% | 0% | 0% | 7% | 5% | 30% | 25% | 14% |
| COc1ccc(Nc2nccc(NCCNC(=O)Nc3ccccc3F)n2)cc1 [GSK1379901] | 0% | 0% | 45% | 0% | 0% | 9% | 32% | 0% | 0% | 0% | 0% | 35% | 26% | 0% | 44% | 6% | 10% | 36% | 32% | 0% |
| Clc1cc(Cl)cc(Nc2ccnc(Nc3cc(Cl)cc(Cl)c3)n2)c1 [GSK175726] | 22% | 0% | 36% | 0% | 0% | 14% | 20% | 0% | 0% | 13% | 0% | 13% | 9% | 0% | 50% | 22% | 6% | 46% | 16% | 0% |
| Cc1c(Cn2ccn3c(=O)cc(N4CCOCC4)nc23)cccc1C(F)(F)F [GSK2289044] | 0% | 0% | 0% | 0% | 0% | 0% | 0% | 0% | 0% | 3% | 0% | 7% | 23% | 0% | 19% | 28% | 5% | 14% | 0% | 0% |
| Cc1c(O)cccc1Nc1ccnc2ccc(C(F)(F)F)cc12.Cl [GW466413] | 35% | 17% | 0% | 0% | 0% | 0% | 0% | 0% | 8% | 0% | 0% | 15% | 0% | 0% | 0% | 0% | 0% | 58% | 28% | 0% |
| CCn1c(-c2ccccn2)nc2cnccc21 [SB-736398] | 26% | 14% | 0% | 11% | 0% | 14% | 6% | 5% | 37% | 0% | 0% | 2% | 30% | 1% | 48% | 77% | 1% | 41% | 21% | 0% |
